Source: the supplement of paper PMC10849652
Targets with a hit are over-represented here; the source holds about 7,900 in all. About 0.6% of all pairs of compound and target were hits. A number with no mark means an inactive call.

Key:
Experiment in all cases: log2 fold change, soluble protein after heating vs DMSO (PISA); higher = thermal stabilisation; K562 cells, 10 uM, 30 min; active = over 0.2 and 3.5 SD of the protein, either way, in both replicates (recomputed)
[1] = compound: COC1=CC=C(C=C1)CN2C=CC3=C2C=C(C=C3)C(=O)NO
Procedure, shortened: (§1)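 For each measurement, 10 μM compound was applied for 30 min to K562 cells at 2×10^6 cells/mL. Aliquots were heated for 3 min across 48°C-58°C, pooled, and extracted in PBS with 0.5% NP-40 at 4°C; the supernatant after 21,000xg for 90 min was soluble protein. This was quantified by TMTpro 16plex LC-MS/MS with channel sums equalised, and thermal stability was reported relative to control samples from duplicates, on a log2 fold-change scale.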

[2] = compound: CON(C)C(=O)N1N=C(c2cc(F)ccc2F)S[C@@]1(CCCN)c1ccccc1 [filanesib]
Procedure, shortened: as §1

[3] = compound: CO[C@H]1C[C@@H]2CC[C@@H](C)[C@@](O)(O2)C(=O)C(=O)N2CCCC[C@H]2C(=O)O[C@H]([C@H](C)C[C@@H]2CC[C@H](n3cnnn3)[C@H](OC)C2)CC(=O)[C@H](C)/C=C(\C)[C@@H](O)[C@@H](OC)C(=O)[C@H](C)C[C@H](C)/C=C/C=C/C=C/1C [zotarolimus]
Procedure, shortened: as §1

[4] = compound: COc1cc(C(=O)O)ccc1NC(=O)[C@@H]1N[C@@H](CC(C)(C)C)[C@](C#N)(c2ccc(Cl)cc2F)[C@H]1c1cccc(Cl)c1F [idasanutlin]
Procedure, shortened: as §1

[5] = compound: COc1cc(Nc2ncc3c(n2)-c2ccc(Cl)cc2C(c2c(F)cccc2OC)=NC3)ccc1C(=O)O [alisertib]
Procedure, shortened: as §1

[6] = compound: COc1cc2nc(-c3cc(F)ccc3O)nc(N[C@@H]3CNC[C@H]3C(C)(C)O)c2cc1OC
Procedure, shortened: as §1

[7] = compound: COc1cc2ncnc(Nc3ccc(F)c(Cl)c3)c2cc1OCCCN1CCOCC1 [gefitinib]
Procedure, shortened: as §1

[8] = compound: COc1cccc2cc(-c3nc([C@H]4CC[C@H](C(=O)O)CC4)n4ncnc(N)c34)[nH]c12
Procedure, shortened: as §1

[9] = compound: CS(=O)(=O)CCNCc1ccc(-c2ccc3ncnc(Nc4ccc(OCc5cccc(F)c5)c(Cl)c4)c3c2)o1 [lapatinib]
Procedure, shortened: as §1

[10] = compound: CS(=O)(=O)N1CCN(Cc2cc3nc(-c4cccc5[nH]ncc45)nc(N4CCOCC4)c3s2)CC1 [pictilisib]
Procedure, shortened: as §1

Chain of UniProt Q6N063 (Q6N063 whole entry, looked up): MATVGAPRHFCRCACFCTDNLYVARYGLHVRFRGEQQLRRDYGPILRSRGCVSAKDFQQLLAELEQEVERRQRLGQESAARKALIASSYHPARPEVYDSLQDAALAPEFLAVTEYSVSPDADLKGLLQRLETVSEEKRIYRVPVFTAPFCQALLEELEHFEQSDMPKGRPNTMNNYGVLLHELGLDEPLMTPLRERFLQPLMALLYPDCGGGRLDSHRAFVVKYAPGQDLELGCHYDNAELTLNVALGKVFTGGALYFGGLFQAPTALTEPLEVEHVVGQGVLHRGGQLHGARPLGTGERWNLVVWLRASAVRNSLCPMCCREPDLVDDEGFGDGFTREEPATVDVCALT
Chain of UniProt Q9BZQ8 (Q9BZQ8 whole entry, looked up): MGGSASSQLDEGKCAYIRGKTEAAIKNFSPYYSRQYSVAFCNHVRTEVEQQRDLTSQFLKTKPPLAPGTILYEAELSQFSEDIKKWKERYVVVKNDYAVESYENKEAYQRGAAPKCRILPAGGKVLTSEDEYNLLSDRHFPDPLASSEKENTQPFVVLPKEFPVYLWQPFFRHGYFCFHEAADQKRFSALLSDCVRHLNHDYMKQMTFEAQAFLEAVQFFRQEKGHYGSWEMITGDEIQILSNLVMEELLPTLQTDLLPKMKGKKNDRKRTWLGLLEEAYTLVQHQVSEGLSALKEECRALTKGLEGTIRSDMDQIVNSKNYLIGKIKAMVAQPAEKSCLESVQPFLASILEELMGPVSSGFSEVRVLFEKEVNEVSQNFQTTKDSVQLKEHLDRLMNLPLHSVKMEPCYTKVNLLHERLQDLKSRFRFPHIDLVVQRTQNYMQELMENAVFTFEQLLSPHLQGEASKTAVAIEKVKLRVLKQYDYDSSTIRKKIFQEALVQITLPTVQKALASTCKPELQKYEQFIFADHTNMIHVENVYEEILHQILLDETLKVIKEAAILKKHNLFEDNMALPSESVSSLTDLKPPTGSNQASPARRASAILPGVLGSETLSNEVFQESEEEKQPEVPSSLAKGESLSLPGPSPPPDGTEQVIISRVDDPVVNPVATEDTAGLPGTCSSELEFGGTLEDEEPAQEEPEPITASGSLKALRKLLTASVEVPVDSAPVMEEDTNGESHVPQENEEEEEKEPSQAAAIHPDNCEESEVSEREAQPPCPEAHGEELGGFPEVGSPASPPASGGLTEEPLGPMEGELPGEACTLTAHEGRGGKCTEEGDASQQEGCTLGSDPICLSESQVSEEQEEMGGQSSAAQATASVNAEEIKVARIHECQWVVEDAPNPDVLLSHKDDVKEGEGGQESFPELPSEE
Chain of UniProt P40692 (P40692 whole entry, looked up): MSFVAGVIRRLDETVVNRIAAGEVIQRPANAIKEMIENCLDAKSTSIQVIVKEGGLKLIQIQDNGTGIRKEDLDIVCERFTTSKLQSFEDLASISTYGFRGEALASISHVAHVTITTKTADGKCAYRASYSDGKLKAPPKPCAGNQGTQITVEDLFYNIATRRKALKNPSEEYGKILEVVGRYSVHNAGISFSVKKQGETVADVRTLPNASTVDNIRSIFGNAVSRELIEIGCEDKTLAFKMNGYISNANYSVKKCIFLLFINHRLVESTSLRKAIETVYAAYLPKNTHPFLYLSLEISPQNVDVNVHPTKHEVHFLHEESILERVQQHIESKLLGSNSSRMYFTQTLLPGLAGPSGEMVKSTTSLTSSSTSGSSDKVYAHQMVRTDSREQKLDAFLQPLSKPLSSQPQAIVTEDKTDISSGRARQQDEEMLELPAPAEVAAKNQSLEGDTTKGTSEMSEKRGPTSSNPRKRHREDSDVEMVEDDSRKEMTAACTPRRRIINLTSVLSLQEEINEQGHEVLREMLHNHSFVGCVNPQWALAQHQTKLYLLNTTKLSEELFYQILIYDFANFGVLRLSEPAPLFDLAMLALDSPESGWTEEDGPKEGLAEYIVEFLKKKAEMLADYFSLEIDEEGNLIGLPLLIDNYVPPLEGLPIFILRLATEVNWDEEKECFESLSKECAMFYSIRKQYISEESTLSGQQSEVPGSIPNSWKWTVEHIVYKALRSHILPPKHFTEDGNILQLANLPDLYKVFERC
Chain of UniProt P53370 (P53370 whole entry, looked up): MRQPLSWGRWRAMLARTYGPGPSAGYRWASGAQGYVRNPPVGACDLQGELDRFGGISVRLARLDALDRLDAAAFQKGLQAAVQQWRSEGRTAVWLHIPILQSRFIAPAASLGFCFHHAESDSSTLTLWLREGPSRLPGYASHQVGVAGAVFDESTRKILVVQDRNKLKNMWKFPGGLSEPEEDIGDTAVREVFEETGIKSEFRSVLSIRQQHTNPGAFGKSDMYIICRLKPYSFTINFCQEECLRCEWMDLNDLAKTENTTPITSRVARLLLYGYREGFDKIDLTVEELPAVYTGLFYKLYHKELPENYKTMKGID
Chain of UniProt Q9Y6X9 (Q9Y6X9 whole entry, looked up): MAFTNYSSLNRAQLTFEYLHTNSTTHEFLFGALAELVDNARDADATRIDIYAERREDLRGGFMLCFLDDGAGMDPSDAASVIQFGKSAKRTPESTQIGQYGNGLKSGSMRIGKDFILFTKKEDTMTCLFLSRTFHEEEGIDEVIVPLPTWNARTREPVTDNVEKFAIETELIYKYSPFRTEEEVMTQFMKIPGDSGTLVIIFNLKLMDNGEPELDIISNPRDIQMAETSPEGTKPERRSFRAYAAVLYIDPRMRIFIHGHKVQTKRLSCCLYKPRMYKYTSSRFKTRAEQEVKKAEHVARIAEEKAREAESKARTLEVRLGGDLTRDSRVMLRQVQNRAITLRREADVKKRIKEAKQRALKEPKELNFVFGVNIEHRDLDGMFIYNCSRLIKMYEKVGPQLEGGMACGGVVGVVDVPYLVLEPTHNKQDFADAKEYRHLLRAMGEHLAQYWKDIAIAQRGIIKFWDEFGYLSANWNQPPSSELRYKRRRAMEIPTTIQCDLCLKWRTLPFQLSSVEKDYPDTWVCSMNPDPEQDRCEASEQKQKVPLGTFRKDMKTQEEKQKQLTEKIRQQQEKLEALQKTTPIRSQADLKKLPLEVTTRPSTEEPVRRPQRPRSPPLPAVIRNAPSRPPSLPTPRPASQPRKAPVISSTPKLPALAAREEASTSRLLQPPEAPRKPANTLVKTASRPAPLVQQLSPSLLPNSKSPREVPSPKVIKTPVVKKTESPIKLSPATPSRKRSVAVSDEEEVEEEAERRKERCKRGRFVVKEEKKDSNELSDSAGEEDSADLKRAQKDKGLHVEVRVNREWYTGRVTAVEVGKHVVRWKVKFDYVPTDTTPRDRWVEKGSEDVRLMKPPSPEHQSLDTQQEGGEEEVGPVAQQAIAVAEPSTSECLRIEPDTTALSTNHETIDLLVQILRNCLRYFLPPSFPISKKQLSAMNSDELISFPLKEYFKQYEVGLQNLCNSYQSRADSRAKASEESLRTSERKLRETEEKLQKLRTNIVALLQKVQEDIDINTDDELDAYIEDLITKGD
Chain of UniProt Q8N573 (Q8N573 whole entry, looked up): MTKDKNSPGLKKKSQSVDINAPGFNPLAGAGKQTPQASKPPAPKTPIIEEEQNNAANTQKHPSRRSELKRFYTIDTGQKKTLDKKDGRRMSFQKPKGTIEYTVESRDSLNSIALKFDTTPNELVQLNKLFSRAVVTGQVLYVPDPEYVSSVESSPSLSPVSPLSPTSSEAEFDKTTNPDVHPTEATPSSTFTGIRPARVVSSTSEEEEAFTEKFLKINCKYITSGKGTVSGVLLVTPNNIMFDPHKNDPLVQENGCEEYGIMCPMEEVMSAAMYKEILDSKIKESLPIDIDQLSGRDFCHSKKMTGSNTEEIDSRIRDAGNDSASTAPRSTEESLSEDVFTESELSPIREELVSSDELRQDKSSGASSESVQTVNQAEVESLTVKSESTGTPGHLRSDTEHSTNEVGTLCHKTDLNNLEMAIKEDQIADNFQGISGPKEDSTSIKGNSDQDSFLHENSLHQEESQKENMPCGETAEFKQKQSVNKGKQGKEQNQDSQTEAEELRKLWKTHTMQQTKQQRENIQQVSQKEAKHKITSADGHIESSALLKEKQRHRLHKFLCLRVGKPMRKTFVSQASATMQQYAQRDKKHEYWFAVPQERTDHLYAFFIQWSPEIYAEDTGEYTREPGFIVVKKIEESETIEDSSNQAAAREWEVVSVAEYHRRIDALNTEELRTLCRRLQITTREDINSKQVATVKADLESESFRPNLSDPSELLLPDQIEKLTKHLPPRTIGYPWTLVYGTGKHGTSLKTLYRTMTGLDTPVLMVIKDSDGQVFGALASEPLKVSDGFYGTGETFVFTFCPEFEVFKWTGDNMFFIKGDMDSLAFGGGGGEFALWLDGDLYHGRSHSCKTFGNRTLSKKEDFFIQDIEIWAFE
Chain of UniProt Q86UD1 (Q86UD1 whole entry, looked up): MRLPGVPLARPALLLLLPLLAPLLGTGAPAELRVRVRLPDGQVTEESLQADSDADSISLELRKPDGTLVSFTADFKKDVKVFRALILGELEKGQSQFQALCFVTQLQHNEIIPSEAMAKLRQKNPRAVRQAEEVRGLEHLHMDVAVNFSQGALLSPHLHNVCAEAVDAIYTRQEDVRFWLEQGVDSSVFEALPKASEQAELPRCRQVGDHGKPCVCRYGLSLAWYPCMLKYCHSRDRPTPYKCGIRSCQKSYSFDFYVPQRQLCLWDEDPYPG
Chain of UniProt Q9Y5B8 (Q9Y5B8 whole entry, looked up): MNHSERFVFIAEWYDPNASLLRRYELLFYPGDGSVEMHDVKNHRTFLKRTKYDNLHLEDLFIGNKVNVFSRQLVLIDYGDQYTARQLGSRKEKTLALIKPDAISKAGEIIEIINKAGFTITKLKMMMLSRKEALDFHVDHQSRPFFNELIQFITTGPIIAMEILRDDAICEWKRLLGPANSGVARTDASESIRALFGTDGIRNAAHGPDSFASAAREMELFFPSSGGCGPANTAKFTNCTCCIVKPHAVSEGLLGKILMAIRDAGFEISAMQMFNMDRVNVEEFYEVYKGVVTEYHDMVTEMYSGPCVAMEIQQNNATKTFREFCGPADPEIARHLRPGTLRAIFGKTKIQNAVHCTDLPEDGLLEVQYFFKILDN
Chain of UniProt Q69YL0 (Q69YL0 whole entry, looked up): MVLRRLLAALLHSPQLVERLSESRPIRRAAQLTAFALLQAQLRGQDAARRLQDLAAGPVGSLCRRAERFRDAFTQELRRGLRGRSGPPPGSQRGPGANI

Row | Target | log2 fold change [1] | log2 fold change [2] | log2 fold change [3] | log2 fold change [4] | log2 fold change [5] | log2 fold change [6] | log2 fold change [7] | log2 fold change [8] | log2 fold change [9] | log2 fold change [10]
1 | NPM3 (UniProt O75607) | 0.123 | 0.116 | 0.104 | 0.258 | -0.205 | 0.006 | -0.011 | -0.069 | -0.003 | -0.025
2 | MRPS31 (UniProt Q92665) | 0.016 | 0.029 | 0.03 | -0.202 | -0.008 | -0.025 | -0.077 | -0.016 | 0.054 | -0.005
3 | NDUFB10 (UniProt O96000) | 0.044 | -0.025 | 0.006 | -0.035 | -0.021 | -0.047 | 0 | 0.05 | -0.035 | 0.082
4 | NME7 (UniProt Q9Y5B8) | -0.1 | 0.124 | 0.058 | -0.041 | 0.054 | 0.015 |  | -0.077 | -0.046 | 0.071
5 | NDFIP1 (UniProt Q9BT67) | 0.051 | -0.134 | 0.106 | -0.034 | -0.105 |  | -0.155 | -0.14 |  | 0.228
6 | MPP1 (UniProt Q00013) | 0.024 | -0.041 | -0.027 | 0.069 | 0.032 | 0.016 | 0.114 | -0.074 | 0.032 | 0.096
7 | PAAF1 (UniProt Q9BRP4) | -0.013 | -0.082 | -0.008 | -0.026 | -0.062 | 0.026 | -0.002 | 0.047 | 0.027 | 0.048
8 | NME2P1 (UniProt O60361) | -0.256 | 0.058 | -0.111 | -0.367 | -0.089 | 0.122 | -0.01 | 0.084 | -0.075 | -0.041
9 | MYH11 isoform 2 (UniProt P35749) | 0.027 | -0.002 | 0.022 | -0.045 | 0.033 | 0.067 | 0.025 | -0.033 | 0.018 | -0.035
10 | NMNAT1 (UniProt Q9HAN9) | -0.168 | 0.354 | -0.023 | 0.154 | -0.115 | 0.132 | -0.022 | -0.102 | 0.018 | -0.014
11 | NIBAN1 (UniProt Q9BZQ8) | 0.055 | 0.028 | 0.028 | -0.007 | -0.052 | -0.043 | -0.032 | -0.062 | -0.015 | 0
12 | MPHOSPH8 isoform 2 (UniProt Q99549) | -0.002 | 0.128 | -0.191 | 0.062 | -0.016 | 0.032 |  | 0.125 | 0.024 | 
13 | OSBPL3 (UniProt Q9H4L5) | -0.052 | 0.582 | 0.14 | 0.277 |  | -0.688 | 0.174 |  | 0.391 | 
14 | MYLK (UniProt Q15746) | -0.293 | 0.041 | 0.01 |  | -0.095 | 0.043 | 0.342 | 0.16 | 0.06 | 0.098
15 | NECTIN2 isoform 2 (UniProt Q92692) | 0.106 | 0.094 |  | 0.061 | -0.016 |  | -0.048 | 0.093 |  | -0.368
16 | MYO19 (UniProt Q96H55) | -0.083 |  | 0.071 | -0.116 |  | 0.081 | 0.024 |  | 0.276 | 0.567 (active)
17 | OSBPL2 (UniProt Q9H1P3) |  |  | 0.085 |  | -0.019 | -0.187 |  | -0.042 | 1.57 (active) | 
18 | NCBP2AS2 (UniProt Q69YL0) |  | -0.09 | -0.051 | -0.023 | -0.058 | -0.42 (active) | -0.137 | 0.044 | -0.093 | 0.033
19 | MT-ND2 (UniProt P03891) | -0.029 |  | 0.065 | -0.143 | 0.04 | -0.131 | 0.106 | 0.074 | -0.008 | 0.139
20 | NA (UniProt J3KR12) | 0.123 |  |  |  | -0.116 |  | -0.134 | 0.077 |  | 
21 | NUDT6 (UniProt P53370) | 0.017 |  | -0.173 |  | 0.012 | 0.175 | -0.025 | -0.084 | -0.017 | 
22 | NA, A0A1W2PSA9 |  |  | -0.275 | 0.049 |  |  |  |  |  | -0.179
23 | MSANTD2 (UniProt Q6P1R3) |  | -0.107 |  |  |  |  |  |  |  | 
24 | OXR1 isoform 2 (UniProt Q8N573) | -0.175 |  | -0.014 | -0.009 |  | 0.018 | 0.014 |  | -0.061 | -0.073
25 | MOB2 isoform 3 (UniProt Q70IA6) |  |  | 0.205 |  | -0.066 | -0.184 | 0.051 | 0.02 | 0.025 | 0.06
26 | NKAP (UniProt Q8N5F7) | -0.005 |  | 0.112 | 0.115 | 0.037 | -0.051 | -0.029 | -0.13 | 0.09 | -0.013
27 | NMU (UniProt P48645) | 0.259 |  | -0.018 | 0.057 |  | -0.156 | 0.162 |  | -0.047 | -0.3
28 | NASP isoform 2 (UniProt P49321) |  |  |  |  | -0.129 |  |  | -0.58 |  | 

Row | Target | log2 fold change [1] | log2 fold change [2] | log2 fold change [3] | log2 fold change [4] | log2 fold change [5] | log2 fold change [6] | log2 fold change [7] | log2 fold change [8] | log2 fold change [9] | log2 fold change [10]
29 | NRGN (UniProt Q92686) | -0.831 |  |  | 0.023 |  | -0.108 | -0.012 |  | 0.107 | 0.404
30 | MXRA7 isoform 3 (UniProt P84157) |  |  |  |  |  | 0.077 |  |  | -0.27 | 
31 | NAP1L1 (UniProt B7Z9C2) | -0.116 |  |  | -0.004 | 0.258 |  | 0.03 | 0.066 |  | 0.111
32 | OGFOD2 (UniProt Q6N063) | -0.275 |  | 0.034 | 0.073 | 0.007 |  | 0.071 | -0.033 |  | -0.144
33 | MON1A (UniProt Q86VX9) | -0.118 | -0.023 |  |  | 0.291 | -0.042 | 0.427 | 0.049 | -0.003 | -0.011
34 | ORC3 (UniProt Q9UBD5) |  |  |  | -0.167 |  |  |  |  |  | 
35 | NOS1AP (UniProt O75052) |  |  | -0.098 |  | 0.353 | -0.09 |  | -0.118 | -0.1 | 
36 | NDUFA7 (UniProt M0R0N0) |  | -0.042 |  |  |  |  |  |  |  | 
37 | NOLC1 isoform 3 (UniProt Q14978) |  |  | -0.013 |  |  |  |  |  |  | 
38 | NCOA5 (UniProt Q9HCD5) | 0.046 | 0.209 |  |  |  | 0.04 | 0.145 |  | 0.047 | -0.043
39 | NIPSNAP2 (UniProt C9J7B1) |  | 0.05 |  | -0.38 | -0.041 |  |  | -0.047 |  | 
40 | NUDT7 (UniProt P0C024) | 0.023 | -0.092 |  |  |  |  | 0.05 |  |  | 0.115
41 | PACRGL (UniProt Q8N7B6) |  | 0.056 |  |  |  |  |  |  |  | 
42 | MTHFD1, A0A384N5Y3 |  | -0.025 | -0.032 | 0.024 | -0.011 | 0.055 | 0.075 | 0.001 | -0.016 | 0.107
43 | NKTR (UniProt P30414) |  |  |  |  | 0.064 | 0.295 |  | 0.109 | -0.173 | 
44 | OAF (UniProt Q86UD1) |  | -0.017 |  |  | -0.239 |  |  | 0.539 (active) |  | 
45 | NA, A0A494C071 | -0.265 |  | -0.011 | -0.392 | 0.016 |  | 0.367 | 0.143 |  | 0.277
46 | MLH1 (UniProt P40692) |  |  | 0.024 | 0.03 | -0.171 | -0.135 |  | -0.1 | 0.091 | 0.083
47 | MMADHC (UniProt Q9H3L0) | -0.031 |  | 0.102 | -0.135 | 0.006 | 0.056 | 0.305 | 0.013 | 0.176 | -0.114
48 | MORC2 (UniProt Q9Y6X9) | 0.195 |  |  | -0.018 | -0.012 | 0.134 |  | -0.013 | -0.118 | 
49 | NA (UniProt B2RBV5) |  | 0.081 |  |  | -0.043 | 0.001 | -0.33 | 0.028 | -0.243 | 0.061
50 | OVCA2 (UniProt Q8WZ82) | -0.206 |  |  | -0.023 | 0.102 | 0.201 | -0.143 | -0.318 | -0.014 | -0.176
51 | MOB3B (UniProt Q86TA1) | 0.355 |  | -0.087 | -0.24 | -0.001 | 0.04 | 0.384 | -0.011 | -0.033 | 0.067
52 | NELFCD (UniProt Q8IXH7) | 0.006 |  | -0.071 | 0 |  | 0.179 | -0.052 |  | -0.006 | -0.061
53 | MRM2 (UniProt Q9UI43) |  |  | 0.11 | 0.518 (active) |  | 0.078 | 0.066 |  | 0.108 | 
54 | NEU3 isoform 2 (UniProt Q9UQ49) |  | -0.286 |  |  |  | 0.301 |  |  | -0.126 | 
55 | MITF (UniProt O75030) | 0.122 | 0.106 |  | -0.042 | 0.008 |  | -0.13 | 0 |  | -0.397
